Only some compounds are listed: those with a hit (about 0.97% of all), similar ones and a draw of the others.
TcdB GH inh: TcdB glycohydrolase inhibitors, primary screen, biochemical, single point, plate reader; Toxin B (Clostridioides difficile), P18177; inhibition, % at 9.99 µM; actives 0.24% (n = 350,000); AID 652162, 2013; TcdB glycohydrolase enzymatic assay; in the data active = inhibition above about 10%
Rv3671c inh: Rv3671c serine protease inhibitors, primary screen, biochemical, fluorescence polarization, M. tuberculosis H37Rv; P9WHR9; inhibition, % at 5.96 µM; actives 0.048% (n = 320,000); in the data active = inhibition above about 38%;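 note: extracellular domain of Rv3671c used as enzyme; 0% = enzyme with DMSO and 100% = no enzyme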
FadD28 FP inh: inhibitors of FadD28 bisubstrate probe binding, primary screen, biochemical, fluorescence polarization, single point; inhibition, % at 12.5 µM; actives 0.22% (n = 360,000); in the data active = inhibition above about 8.5%, passing the limit was not always enough
Mtb UGM inh: M. tuberculosis UGM enzyme inhibitors, primary screen, biochemical, fluorescence polarization, single point. actives 0.06% (n = 320,000). AID 504406, 2011. purified UGM, fluorescence polarization probe displacement. inhibition, % at 10 µM; in the data active = inhibition above about 10%, passing the limit was not always enough
RecA splice inh: Mtb RecA intein splicing inhibitors, primary screen, biochemical, fluorescence, HTS | inhibition, % (no concentration beside the values) | actives 0.75% (n = 290,000) | Protein RecA (Mycobacterium tuberculosis (strain ATCC 25618 / H37Rv)), P9WHJ3 | cell-free RecA intein splicing | AID 2221, 2009; in the data active = inhibition above about 30%;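 note: 0% = vehicle wells and 100% = reference inhibitor control wells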
BioA inh: M. tuberculosis BioA enzyme inhibitors, primary screen, biochemical, plate reader, single point, HTS; 7,8-diaminopelargonic acid synthase BioA (Mycobacterium tuberculosis); purified M. tuberculosis BioA enzyme; inhibition, % at 9.99 µM; actives 0.096% (n = 360,000); AID 602481, 2012; in the data active = inhibition above about 40%
GFP chromo cs: counter-screen: blocks GFP chromophore formation, dose response, counter-screen, biochemical, fluorescence, homogeneous; shares compounds with RecA splice inh; EC50, µM; cell-free GFP chromophore formation; actives 83% (n = 2,100); call rule not given here
* = called active by the depositor; . = not tested or not shown.

SMILES	TcdB GH inh	Rv3671c inh	FadD28 FP inh	Mtb UGM inh	RecA splice inh	BioA inh	GFP chromo cs
C[C@@H]1CCCCO[C@@H](CN(C)Cc2ccc3c(c2)OCO3)[C@H](C)CN([C@@H](C)CO)C(=O)c2cc(NC(=O)NC3CCCCC3)ccc2O1	1	.	.	.	.	0	.
Cc1cc(-c2[nH]nc3c2C(c2cccc(O)c2)C(C#N)=C(N)O3)c(C)s1 (stereo unspecified)	.	1	2	-2	83*	-1	9.3*
O=C(C[C@@H]1CC[C@H]2[C@@H](COC[C@@H](O)CN2Cc2ccc(Cl)cc2)O1)Nc1nccs1	0	.	.	.	.	1	.
COCC(=O)Nc1ccc2c(c1)C(=O)N(C)C[C@@H](OC)[C@@H](C)CN(C(C)=O)[C@H](C)CO2	1	.	.	.	.	1	.
O=C(c1cc(F)c(F)cc1Cl)N1CCN(c2ccc([N+](=O)[O-])c3ncccc23)CC1	1	-9	-5	1	32*	.	23*
O=C(CCl)Nc1ccc(-c2ccccc2)cc1	2	-7	-1	-2	75*	.	24*
COc1ccccc1CNC(=O)C[C@H]1C[C@H]2c3cc(NC(=O)Cc4ccncc4)ccc3O[C@H]2[C@H](CO)O1	0	.	.	.	.	-2	.
CC(C)c1nnc(NC(=O)c2nc(S(=O)(=O)Cc3ccccc3)ncc2Cl)s1	1	-7	-1	-1	79*	-1	>38
CCOC(=O)C1=C(c2ccccc2)NC(N)=NC1c1ccc(OCc2ccc(Cl)cc2)c(OC)c1 (stereo unspecified)	1	11	-7	-4	49*	.	>12
O=C(NN=Cc1ccc(F)cc1)c1ccccc1NS(=O)(=O)c1cccs1	3	-2	0	0	.	0	.
Cc1[nH]nc2c1C(c1ccco1)C(C#N)=C(N)O2 (stereo unspecified)	-4	6	-3	0	58*	-1	26*
COCCN1C(=O)NC(=O)/C(=C\c2ccc(F)cc2)C1=O	0	-9	-1	-4	0	-2	.
Cn1ncc([N+](=O)[O-])c1C(=O)NCc1ccccc1	3	-3	1	-1	-1	.	.
COc1ccc2c3c(n(C)c2c1)[C@H](CO)N(C)CC31CCN(S(=O)(=O)c2cccs2)CC1	0	.	.	.	.	.	.
CCOc1cc(C(c2c(C)[nH][nH]c2=O)c2c(C)[nH][nH]c2=O)ccc1O	.	-23	0	-1	96*	0	1.1*
O=C(O)C[C@H]1C[C@H]2c3cc(NC(=O)Nc4ccc(F)cc4)ccc3O[C@H]2[C@H](CO)O1	2	.	.	.	.	-1	.
Cc1[nH]n(-c2ccccc2)c(=O)c1C(c1cccc([N+](=O)[O-])c1O)c1c(C)[nH]n(-c2ccccc2)c1=O	-3	-198	0	0	93*	.	1.3*
CN1CCN(C2=C(Cl)C(=O)N(c3ccc(Cl)c(Cl)c3)C2=O)CC1	.	-6	-2	0	68*	0	2.3*
CCCNC(=O)c1nnsc1S(=O)c1ccc(Cl)cc1 (stereo unspecified)	-1	.	-1	.	55*	.	39*
O=C(CN1C(=O)S/C(=C\C=C\c2ccccc2)C1=O)Nc1ccc(C(=O)O)cc1	1	-68	-6	1	35*	2	>38
C/C=C/c1cnc2c(c1)C(=O)N([C@H](C)CO)C[C@@H](C)[C@@H](CN(C)Cc1ccc(F)cc1)O2	-1	.	.	.	.	-4	.
CC(C)(C)c1[nH]nc2c1C(c1ccco1)C(C#N)=C(N)O2 (stereo unspecified)	0	-1	-1	0	41*	.	2.8*
Cc1ccc(S(=O)(=O)N2CCC(C(=O)OCc3ccccc3)CC2)cc1C	2	-3	-1	1	7	-1	.
Cc1cccc(S(=O)(=O)C(C#N)c2nc3ccccc3nc2N2CCCC2)c1 (stereo unspecified)	.	2	-6	1	45*	-1	>38

Screening data: PubChem, several laboratories
